{
  "source": "PubChem BioAssay AID1159580",
  "about": "(chemical genetic matrix, 2015)",
  "assay": "chemical genetic growth profiling, strain panel (AID 1159580);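 note: tested at 20 µM; growth read once vehicle control cultures reached saturation at 30 °C; 1 = growth at the plate median or of vehicle wells; lower values mean less growth of the strain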",
  "conditions": "growth OD",
  "note": "The campaign covered roughly 5,500 compounds. About 2,000 (36%) were called active. Not shown: some 18% with an inconclusive outcome. This is one part of the list. A number with no mark means an inactive call. Cut-off read from the data, not from the text of the source: active = normalized growth mostly below about 0.91 (no sharp cut-off); inconclusive = no clear call, values can overlap the other calls; inactive = mostly above about 0.92.",
  "data": [
    {"smiles": "O=c1oc2ccccc2c(O)c1Cc1c(O)c2ccccc2oc1=O", "values": [
      {"measurement": "normalized growth", "setting": "S. cerevisiae deletion strains, locus YJR066W, strain TOR1, hits give low values", "value": 0.859},
      {"measurement": "normalized growth", "setting": "S. cerevisiae deletion strains, locus YKL009W, strain mrt4, hits give low values", "value": 0.944},
      {"measurement": "normalized growth", "setting": "S. cerevisiae deletion strains, locus YKL068W, hits give low values", "value": 0.959},
      {"measurement": "normalized growth", "setting": "S. cerevisiae deletion strains, locus YKL085W, strain MDH1 (second series), hits give low values", "value": "0.923 (active)"},
      {"measurement": "normalized growth", "setting": "S. cerevisiae deletion strains, locus YKL085W, strain MDH1, hits give low values", "value": "0.923 (active)"},
      {"measurement": "normalized growth", "setting": "S. cerevisiae deletion strains, locus YKL160W, strain elf1, hits give low values", "value": 1.01},
      {"measurement": "normalized growth", "setting": "S. cerevisiae deletion strains, locus YKR001C, strain vps1, hits give low values", "value": 0.962},
      {"measurement": "normalized growth", "setting": "S. cerevisiae deletion strains, locus YKR026C, strain gcn3, hits give low values", "value": 1.02},
      {"measurement": "normalized growth", "setting": "S. cerevisiae deletion strains, locus YKR091W, strain srl3, hits give low values", "value": 0.999},
      {"measurement": "normalized growth", "setting": "S. cerevisiae deletion strains, locus YLL001W, strain dnm1, hits give low values", "value": 1.03},
      {"measurement": "normalized growth", "setting": "S. cerevisiae deletion strains, locus YLL026W, hits give low values", "value": 0.996},
      {"measurement": "normalized growth", "setting": "S. cerevisiae deletion strains, locus YLL041C, strain sdh2, hits give low values", "value": 0.987},
      {"measurement": "normalized growth", "setting": "S. cerevisiae deletion strains, locus YLR027C, strain aat2, hits give low values", "value": 0.992},
      {"measurement": "normalized growth", "setting": "S. cerevisiae deletion strains, locus YLR039C, strain RIC1, hits give low values", "value": 1.01},
      {"measurement": "normalized growth", "setting": "S. cerevisiae deletion strains, locus YLR058C, strain SHM2, hits give low values", "value": 1},
      {"measurement": "normalized growth", "setting": "S. cerevisiae deletion strains, locus YLR102C, strain apc9, hits give low values", "value": 0.964},
      {"measurement": "normalized growth", "setting": "S. cerevisiae deletion strains, locus YLR113W, strain HOG1, hits give low values", "value": 0.965},
      {"measurement": "normalized growth", "setting": "S. cerevisiae deletion strains, locus YLR221C, strain rsa3, hits give low values", "value": 0.994},
      {"measurement": "normalized growth", "setting": "S. cerevisiae deletion strains, locus YLR258W, strain gsy2, hits give low values", "value": 1},
      {"measurement": "normalized growth", "setting": "S. cerevisiae deletion strains, locus YLR262C, strain YPT6 (second series), hits give low values", "value": 0.975},
      {"measurement": "normalized growth", "setting": "S. cerevisiae deletion strains, locus YLR262C, strain YPT6, hits give low values", "value": 1.01},
      {"measurement": "normalized growth", "setting": "S. cerevisiae deletion strains, locus YLR268W, strain sec22, hits give low values", "value": 1},
      {"measurement": "normalized growth", "setting": "S. cerevisiae deletion strains, locus YLR320W, strain mms22, hits give low values", "value": 0.989},
      {"measurement": "normalized growth", "setting": "S. cerevisiae deletion strains, locus YLR330W, strain CHS5, hits give low values", "value": 0.993},
      {"measurement": "normalized growth", "setting": "S. cerevisiae deletion strains, locus YLR342W, strain FKS1 (second series), hits give low values", "value": 1.03},
      {"measurement": "normalized growth", "setting": "S. cerevisiae deletion strains, locus YLR342W, strain FKS1, hits give low values", "value": 1},
      {"measurement": "normalized growth", "setting": "S. cerevisiae deletion strains, locus YLR357W, strain rsc2, hits give low values", "value": 1.01},
      {"measurement": "normalized growth", "setting": "S. cerevisiae deletion strains, locus YLR370C, strain arc18, hits give low values", "value": 1},
      {"measurement": "normalized growth", "setting": "S. cerevisiae deletion strains, locus YLR371W, strain rom2, hits give low values", "value": 0.968},
      {"measurement": "normalized growth", "setting": "S. cerevisiae deletion strains, locus YLR384C, strain iki3, hits give low values", "value": 1},
      {"measurement": "normalized growth", "setting": "S. cerevisiae deletion strains, locus YLR418C, strain cdc73, hits give low values", "value": 0.948},
      {"measurement": "normalized growth", "setting": "S. cerevisiae deletion strains, locus YML016C, strain PPZ1, hits give low values", "value": 1},
      {"measurement": "normalized growth", "setting": "S. cerevisiae deletion strains, locus YML032C, strain rad52, hits give low values", "value": 0.986},
      {"measurement": "normalized growth", "setting": "S. cerevisiae deletion strains, locus YML120C, strain ndi1, hits give low values", "value": 1.02},
      {"measurement": "normalized growth", "setting": "S. cerevisiae deletion strains, locus YML124C, strain tub3, hits give low values", "value": 0.961},
      {"measurement": "normalized growth", "setting": "S. cerevisiae deletion strains, locus YMR058W, strain fet3, hits give low values", "value": 1},
      {"measurement": "normalized growth", "setting": "S. cerevisiae deletion strains, locus YMR078C, strain ctf18, hits give low values", "value": 0.958},
      {"measurement": "normalized growth", "setting": "S. cerevisiae deletion strains, locus YMR125W, strain sto1, hits give low values", "value": 1.02},
      {"measurement": "normalized growth", "setting": "S. cerevisiae deletion strains, locus YMR129W, hits give low values", "value": 1.01},
      {"measurement": "normalized growth", "setting": "S. cerevisiae deletion strains, locus YMR205C, strain PFK2, hits give low values", "value": 1},
      {"measurement": "normalized growth", "setting": "S. cerevisiae deletion strains, locus YMR223W, strain ubp8, hits give low values", "value": 0.953},
      {"measurement": "normalized growth", "setting": "S. cerevisiae deletion strains, locus YMR231W, strain pep5, hits give low values", "value": 1},
      {"measurement": "normalized growth", "setting": "S. cerevisiae deletion strains, locus YMR307W, strain GAS1, hits give low values", "value": 0.947},
      {"measurement": "normalized growth", "setting": "S. cerevisiae deletion strains, locus YNL067W, strain RPL9B, hits give low values", "value": 0.987},
      {"measurement": "normalized growth", "setting": "S. cerevisiae deletion strains, locus YNL071W, strain lat1, hits give low values", "value": 1.02},
      {"measurement": "normalized growth", "setting": "S. cerevisiae deletion strains, locus YNL128W, strain TEP1, hits give low values", "value": 0.998},
      {"measurement": "normalized growth", "setting": "S. cerevisiae deletion strains, locus YNL153C, strain GIM3, hits give low values", "value": 1},
      {"measurement": "normalized growth", "setting": "S. cerevisiae deletion strains, locus YNL183C, strain NPR1, hits give low values", "value": 0.949},
      {"measurement": "normalized growth", "setting": "S. cerevisiae deletion strains, locus YNL209W, strain ssb2, hits give low values", "value": 0.999},
      {"measurement": "normalized growth", "setting": "S. cerevisiae deletion strains, locus YNL233W, strain BNI4, hits give low values", "value": 1},
      {"measurement": "normalized growth", "setting": "S. cerevisiae deletion strains, locus YNL248C, strain rpa49, hits give low values", "value": 1.05},
      {"measurement": "normalized growth", "setting": "S. cerevisiae deletion strains, locus YNL250W, strain rad50, hits give low values", "value": 0.958},
      {"measurement": "normalized growth", "setting": "S. cerevisiae deletion strains, locus YNL271C, strain bni1, hits give low values", "value": 0.942},
      {"measurement": "normalized growth", "setting": "S. cerevisiae deletion strains, locus YNL298W, strain CLA4, hits give low values", "value": 0.932},
      {"measurement": "normalized growth", "setting": "S. cerevisiae deletion strains, locus YNL307C, strain MCK1, hits give low values", "value": 0.973},
      {"measurement": "normalized growth", "setting": "S. cerevisiae deletion strains, locus YNL322C, strain KRE1 (second series), hits give low values", "value": 0.98},
      {"measurement": "normalized growth", "setting": "S. cerevisiae deletion strains, locus YNL322C, strain KRE1, hits give low values", "value": 0.987},
      {"measurement": "normalized growth", "setting": "S. cerevisiae deletion strains, locus YNR049C, strain mso1, hits give low values", "value": 0.996},
      {"measurement": "normalized growth", "setting": "S. cerevisiae deletion strains, locus YNR052C, strain pop2, hits give low values", "value": 0.97},
      {"measurement": "normalized growth", "setting": "S. cerevisiae deletion strains, locus YOL012C, strain htz1", "value": 1.21},
      {"measurement": "normalized growth", "setting": "S. cerevisiae deletion strains, locus YOL147C, strain pex11, hits give low values", "value": 0.961},
      {"measurement": "normalized growth", "setting": "S. cerevisiae deletion strains, locus YOR001W, strain rrp6, hits give low values", "value": 0.997},
      {"measurement": "normalized growth", "setting": "S. cerevisiae deletion strains, locus YOR061W, strain CKA2, hits give low values", "value": 1},
      {"measurement": "normalized growth", "setting": "S. cerevisiae deletion strains, locus YOR069W, strain VPS5, hits give low values", "value": 0.99},
      {"measurement": "normalized growth", "setting": "S. cerevisiae deletion strains, locus YOR070C, strain gyp1, hits give low values", "value": 1},
      {"measurement": "normalized growth", "setting": "S. cerevisiae deletion strains, locus YOR080W, strain dia2, hits give low values", "value": 1},
      {"measurement": "normalized growth", "setting": "S. cerevisiae deletion strains, locus YOR083W, strain WHI5, hits give low values", "value": 0.968},
      {"measurement": "normalized growth", "setting": "S. cerevisiae deletion strains, locus YOR106W, strain vam3, hits give low values", "value": 1.04},
      {"measurement": "normalized growth", "setting": "S. cerevisiae deletion strains, locus YOR136W, strain idh2, hits give low values", "value": 0.988},
      {"measurement": "normalized growth", "setting": "S. cerevisiae deletion strains, locus YOR144C, strain elg1, hits give low values", "value": 0.968},
      {"measurement": "normalized growth", "setting": "S. cerevisiae deletion strains, locus YOR184W, strain ser1, hits give low values", "value": 0.978},
      {"measurement": "normalized growth", "setting": "S. cerevisiae deletion strains, locus YOR231W, strain MKK1, hits give low values", "value": 0.954},
      {"measurement": "normalized growth", "setting": "S. cerevisiae deletion strains, locus YOR265W, strain rbl2, hits give low values", "value": 1},
      {"measurement": "normalized growth", "setting": "S. cerevisiae deletion strains, locus YOR270C, strain vph1, hits give low values", "value": 1.06},
      {"measurement": "normalized growth", "setting": "S. cerevisiae deletion strains, locus YOR290C, strain snf2, hits give low values", "value": 1.01},
      {"measurement": "normalized growth", "setting": "S. cerevisiae deletion strains, locus YOR316C, strain cot1, hits give low values", "value": 0.968},
      {"measurement": "normalized growth", "setting": "S. cerevisiae deletion strains, locus YPL051W, strain arl3, hits give low values", "value": 1},
      {"measurement": "normalized growth", "setting": "S. cerevisiae deletion strains, locus YPL078C, strain atp4, hits give low values", "value": 1.02},
      {"measurement": "normalized growth", "setting": "S. cerevisiae deletion strains, locus YPL106C, strain sse1, hits give low values", "value": 0.952},
      {"measurement": "normalized growth", "setting": "S. cerevisiae deletion strains, locus YPL240C, strain hsp82, hits give low values", "value": 0.997},
      {"measurement": "normalized growth", "setting": "S. cerevisiae deletion strains, locus YPL241C, strain CIN2, hits give low values", "value": 0.987},
      {"measurement": "normalized growth", "setting": "S. cerevisiae deletion strains, locus YPL256C, strain CLN2, hits give low values", "value": 0.914},
      {"measurement": "normalized growth", "setting": "S. cerevisiae deletion strains, locus YPR119W, strain clb2, hits give low values", "value": 0.966},
      {"measurement": "normalized growth", "setting": "S. cerevisiae deletion strains, locus YPR141C, strain kar3, hits give low values", "value": 0.948},
      {"measurement": "normalized growth", "setting": "S. cerevisiae deletion strains, locus YPR163C, strain tif3, hits give low values", "value": 0.958},
      {"measurement": "normalized growth", "setting": "S. cerevisiae deletion strains, locus YPR167C, strain met16, hits give low values", "value": 0.958},
      {"measurement": "normalized growth", "setting": "S. cerevisiae deletion strains, strain wtn01, hits give low values", "value": 0.978},
      {"measurement": "normalized growth", "setting": "S. cerevisiae strains, strain wild type, hits give low values", "value": 0.998}
    ]}
  ]
}
